Measurements: the supplement of paper PMC13380429

Tested on: Vero E6 infected with SARS-CoV-2
Assay: inhibition of SARS-CoV-2 cytopathic effect; higher = more antiviral protection, active = above 15
Conditions: 48 h

Measured: inhibition of SARS-CoV-2 cytopathic effect

COc1ccc(-c2ccc3ncc4c(c3c2)n(-c2ccc(N3CCNCC3)c(C(F)(F)F)c2)c(=O)n4C)cn1
inactive: 1 nM 0.99% | 8.33 nM 2.5% | 100 nM -0.69% | 833.33 nM -8.37% | 10000 nM -23.9%

CC(C)(OCc1nn(Cc2ccccc2)c2ccccc12)C(=O)O [bindarit]
inactive: 1 nM -0.08% | 8.33 nM -0.77% | 100 nM 0.47% | 833.33 nM -2.78% | 10000 nM -0.8%

C=Cc1c(C)c2cc3nc(c(CC(=O)O)c4[n-]c(cc5nc(cc1[n-]2)C(C)=C5CC)c(C)c4C(=O)O)[C@@H](CCC(=O)O)[C@@H]3C.[Cu+2] [chlorophyllin-copper]
inactive: 1 nM -0.37% | 8.33 nM 2.9% | 100 nM -1.68% | 833.33 nM -0.25% | 10000 nM -2.81%

CCCCCn1cc(C(=O)NC23CC4CC(CC(C4)C2)C3)c(=O)c2cc(-c3ccccc3)ccc21
inactive: 1 nM -3.48% | 8.33 nM -3% | 100 nM -0.96% | 833.33 nM -1.94% | 10000 nM -5.93%

O=C(Nc1cccc(Cl)c1)Nc1ncc(CCNc2ncnc3ccsc23)s1
inactive: 1 nM 0.21% | 8.33 nM 0.43% | 100 nM 3.34% | 833.33 nM -0.89% | 10000 nM -1.37%

O=C(N[C@@H](Cc1c[nH]c2ccccc12)C(=O)O)c1ccc(Cl)cc1 [benzotript]
inactive: 1 nM 1.07% | 8.33 nM 1.9% | 100 nM 2.83% | 833.33 nM 2.01% | 10000 nM 3.35%

CCn1nc(C(=O)O)c(=O)c2cc3c(cc21)OCO3 [cinoxacin]
inactive: 1 nM 0.52% | 8.33 nM -0.24% | 100 nM 0.19% | 833.33 nM 0.12% | 10000 nM -1.09%

Cc1nc(-c2ccc(OCC(C)C)c(C#N)c2)sc1C(=O)O [febuxostat]
inactive: 1 nM -0.9% | 8.33 nM -0.46% | 100 nM -0.43% | 833.33 nM 2.99% | 10000 nM 1.58%

C1N2CN3CN1CN(C2)C3 [methenamine]
inactive: 1 nM -3.74% | 8.33 nM 0.58% | 100 nM -1.64% | 833.33 nM -0.2% | 10000 nM -1.08%

CCCC(=O)O[C@]1(C(=O)COC(C)=O)CC[C@H]2[C@@H]3C[C@H](F)C4=CC(=O)C=C[C@]4(C)[C@@]3(F)[C@@H](O)C[C@@]21C [difluprednate]
inactive: 1 nM 1.05% | 8.33 nM 1.55% | 100 nM 1.52% | 833.33 nM 1.03% | 10000 nM 6.96%

Nc1nc2c(ncn2[C@@H]2O[C@H](CO)[C@@H](O)[C@H]2O)c(=O)[nH]1 [guanosine]
inactive: 1 nM -3.19% | 8.33 nM -0.4% | 100 nM -0.7% | 833.33 nM -1.53% | 10000 nM 0.09%

COc1c(O[C@@H]2O[C@H](CO)[C@@H](O)[C@H](O)[C@H]2O)cc2c(c1OC)-c1ccc(SC)c(=O)cc1[C@@H](NC(C)=O)CC2 [thiocolchicoside]
inactive: 1 nM 0.08% | 8.33 nM 2.05% | 100 nM -0.7% | 833.33 nM -5.51% | 10000 nM -3.66%

c1cc(CN2CCCCC2)cc(OCCCNc2nc3ccccc3s2)c1 [zolantidine]
inactive: 1 nM 0.78% | 8.33 nM 3.51% | 100 nM 1.37% | 833.33 nM 4.09% | 10000 nM 4.6%

COc1ccc(C2C(=O)c3ccccc3C2=O)cc1 [anisindione]
inactive: 1 nM 0.46% | 8.33 nM 1.92% | 100 nM 2.19% | 833.33 nM -3.04% | 10000 nM -1.46%

CC(C)(C)c1ccc(C(O)CCCN2CCC(C(O)(c3ccccc3)c3ccccc3)CC2)cc1 (stereo not given) [terfenadine]
inactive: 1 nM 1.94% | 8.33 nM -2.95% | 100 nM -0.52% | 833.33 nM -3.56% | 10000 nM -21.1%

Cc1c(Cn2c(C)nc3c(C(=O)O)cc(N4CCOCC4)cc32)cccc1C(F)(F)F
inactive: 1 nM 1.56% | 8.33 nM 4.39% | 100 nM 3.91% | 833.33 nM -2.09% | 10000 nM -2.66%

C[C@@](Cc1ccc(O)c(O)c1)(NN)C(=O)O [carbidopa]
inactive: 1 nM -5% | 8.33 nM -1.47% | 100 nM -3.59% | 833.33 nM -2.28% | 10000 nM -0.52%
